From PubChem BioAssay
An excerpt weighted towards active compounds, which were near 0.92% of everything screened.
AGP1 TOR yeast – modulators of AGP1-GFP expression in yeast TOR pathway, primary screen, cell-based, multiplex flow cytometry, S. cerevisiae, MLPCN library | GFP response vs DMSO, % at 10 µM | 3 h; GFP as percent of DMSO wells | 0.02% of 320,000 active;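 active means GFP response relative to DMSO above a set limit, near screen average plus 3 SD, cut at about 150% in these data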;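 further: median GFP channel fluorescence of the gated AGP1 strain per well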
MEP2 TOR yeast – modulators of MEP2-GFP levels in yeast, primary screen, S. cerevisiae, multiplex flow cytometry, MLPCN library; GFP response vs DMSO, % at 10 µM; 0.51% of 330,000 active; AID 2016, 2009; S. cerevisiae MEP2-GFP strain, 3 h; 100% = DMSO control level;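 active means GFP response versus DMSO above a set limit, roughly screen mean plus 3 SD, cut at about 180% in these data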;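 further: median GFP fluorescence of the barcode-gated MEP2-GFP cells per well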
CIT2-GFP yeast – modulators of CIT2-GFP expression in yeast, primary screen, S. cerevisiae, GFP fusion, multiplex flow cytometry, MLPCN library; 0.065% of 320,000 active; GFP response vs DMSO, % at 10 µM; S. cerevisiae CIT2-GFP strain, 3 h; 100 means same as DMSO wells;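 active means GFP response relative to DMSO above a set limit, near the screen mean plus 3 SD, cut at about 150% in these data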;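 further: ratio of well median GFP fluorescence to mean of DMSO wells on the plate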
RPL19A-GFP yeast – RPL19A-GFP expression modulators in yeast, primary screen, cell-based, S. cerevisiae, multiplex flow cytometry, MLPCN. S. cerevisiae RPL19A-GFP strain, 3 h; stronger effect = lower value. 0.3% of 330,000 active. percent response vs DMSO, % at 10 µM. AID 2025, 2009;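 active means percent response vs DMSO below 50%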;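 further: median channel GFP fluorescence of the barcoded RPL19A-GFP strain; ratio of sample median GFP to plate DMSO average so 100% = DMSO; lower means less RPL19A-GFP as with rapamycin TOR inhibition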
LAP4-GFP MLPCN – modulators of LAP4-GFP expression in yeast, primary screen, S. cerevisiae, multiplex flow cytometry, MLPCN library; 3 h; median GFP as percent of DMSO wells; GFP response vs DMSO, % at 10 µM; 0.34% of 320,000 active;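 active means GFP response vs DMSO above a set limit, about the screen mean plus 3 SD, cut at about 150% in these data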
LAP4 cherry2 – LAP4-GFP expression modulators in yeast, confirmation, cell-based, second cherry pick, flow cytometry; GFP response vs DMSO, % at 10 µM; S. cerevisiae LAP4-GFP strain, 3 h; 20% of 590 active; AID 2621, 2010; shares compounds with LAP4-GFP MLPCN;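 active means GFP signal as percent of the solvent control above about 150%, meaning raised reporter expression, limit read from the data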;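 further: ratio of well median GFP fluorescence to plate DMSO mean so 100% = DMSO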
MEP2 cherry2 – modulators of MEP2-GFP levels in yeast, confirmation, S. cerevisiae, flow cytometry GFP, second cherry picks. 10% of 590 active. GFP response vs DMSO, % at 10 µM. AID 2622, 2010. S. cerevisiae MEP2-GFP strain, 3 h. shares compounds with LAP4-GFP MLPCN;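 active means GFP signal above 150% of the solvent control wells, that is a rise of more than half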;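 further: median channel GFP fluorescence of all gated yeast cells per well; ratio of median GFP to plate DMSO average so 100% = DMSO level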
RPL19A GFP CP2 – RPL19A-GFP modulators in TOR pathway yeast, confirmation, cell-based, S. cerevisiae, flow cytometry, second cherry pick; 3% of 590 active; shares compounds with LAP4-GFP MLPCN; GFP response vs DMSO, % at 10 µM; S. cerevisiae RPL19A-GFP strain, 3 h; stronger effect = lower value; 100% means same as DMSO wells;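 active means under 65% GFP response relative to DMSO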;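 further: median GFP channel fluorescence per well over the all cells gate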
CIT2 GFP CP2 – modulators of CIT2-GFP expression in yeast, confirmation, flow cytometry, second cherry pick, single plex; shares compounds with LAP4-GFP MLPCN; 8% of 590 active; S. cerevisiae CIT2-GFP strain, 3 h; DMSO control wells read 100%; GFP response vs DMSO, % at 10 µM;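 active means GFP response vs DMSO above about 150%, limit read from the data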;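 further: median green fluorescence per well over all gated yeast cells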
AGP1-GFP pick2 – AGP1-GFP expression modulators, hit retest, confirmation, cell-based, flow cytometry, S. cerevisiae, cherry pick set 2. shares compounds with LAP4-GFP MLPCN. 590 tested, under 10 active. percent response vs DMSO, % at 10 µM. S. cerevisiae AGP1-GFP strain, 3 h;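 active means over 150 percent of DMSO response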;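 further: median GFP channel fluorescence over all cells without mother daughter split; sample median GFP divided by mean DMSO control so 100% equals DMSO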
Yeast autofluor – compound autofluorescence in yeast s288c, dose response, artefact control for yeast TOR pathway GFP screen, s288c strain. S. cerevisiae s288c, 520 nm autofluorescence, flow cytometry, 3 h; stronger effect = higher value; zero means same as solvent-only cells. 610 tested, under 10 active. shares compounds with LAP4-GFP MLPCN. fluorescence change (kMESF span) at 33 µM. AID 2757, 2010;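 active means fluorescence span over the dose series, or activity score, above about 33, limit read from the data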
Yeast autofl DR – autofluorescence of compounds in yeast s288c, dose response, artefact control for yeast TOR pathway GFP screen, primary hits, KU SAR, s288c parental | shares compounds with LAP4-GFP MLPCN | S. cerevisiae s288c parental, compound autofluorescence, flow cytometry, 3 h | fluorescence change (span) at 33 µM | 110 tested, under 10 active;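 active means fluorescence change span, or the activity score built from it, above 25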
TORC1 bypass – wild-type yeast growth inhibition sparing TORC1 bypass cells, mechanism study for yeast TOR pathway GFP screen, BY4741 wild type, TORC1 bypass strain; shares compounds with LAP4-GFP MLPCN; S. cerevisiae BY4741 spot growth rating, 48-72 h; stronger effect = lower value; growth rating (0-3) at 30 µM; 120 tested, under 10 active;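 active means growth rating at most 1 for wild type yeast while the TORC1 bypass strain still grows fully, rated 3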
* marks the source's active call; other numbers are inactive results; · = no result given; [ ] = remark or other dose.

SMILES | AGP1 TOR yeast | MEP2 TOR yeast | CIT2-GFP yeast | RPL19A-GFP yeast | LAP4-GFP MLPCN | LAP4 cherry2 | MEP2 cherry2 | RPL19A GFP CP2 | CIT2 GFP CP2 | AGP1-GFP pick2 | Yeast autofluor | others
Oc1oc(-c2ccccc2)nc1C=Nc1ccccc1 | 95 | 115 | 97 | 101 | 120 | · | · | · | · | · | ·
O=S(=O)(/N=C(\Sc1ccc(Cl)cc1)c1ccccc1)c1ccccc1 | 93 | 88 | 82 | 83 | 214* | · | · | · | · | · | -2.2
O=C(O)C1(c2ccccc2)CCN(S(=O)(=O)c2ccc(Br)cc2)CC1 | 92 | 90 | 90 | 99 | 89 | · | · | · | · | · | ·
O=C(Oc1c(Cl)cc(Cl)c2cccnc12)c1cccc([N+](=O)[O-])c1 | 92 | 95 | 107 | 92 | 187* | · | · | · | · | · | 2.4 | Yeast autofl DR=0.24;TORC1 bypass=0
Cc1cccc(C(=O)NC(=S)NCc2ccccc2)c1 | 95 | 98 | 92 | 99 | 108 | · | · | · | · | · | ·
CN(C)/C=C/C(=O)c1ccc(-c2ccc(Cl)cc2Cl)o1 | 21 | 160 | 85 | 58 | 83 | 159* | 148 | 113 | 154* | 87 | 0.8
Cc1ccc(N2C(=O)CC(Sc3ncn[nH]3)C2=O)cc1C (stereo unspecified) | 95 | 90 | 91 | 98 | 151* | · | · | · | · | · | -0.1
Cc1ccc(NC(=O)c2cc(-c3ccc4c(c3)OCO4)on2)cc1C | 104 | 106 | 106 | 104 | 101 | · | · | · | · | · | ·
COc1cc(NC(=O)c2c(OC)cccc2OC)ccc1NC(=O)c1cc2ccccc2o1 | 97 | 107 | 105 | 107 | 90 | · | · | · | · | · | ·
O=C(Nc1ccc(O)cc1)C1CCCN1S(=O)(=O)c1ccc(F)cc1 (stereo unspecified) | 115 | 196* | 146 | 107 | 143 | 101 | 101 | 98 | 104 | 99 | 0
O=C(COc1ccc(F)cc1)N1CCCc2ccccc21 | 96 | 110 | 99 | 102 | 97 | · | · | · | · | · | ·
CC1=NN(c2ccccc2)C(=O)/C1=C/c1c(C)[nH]n(-c2ccc(C)cc2)c1=O | 90 | 92 | 88 | 92 | 98 | 97 | 103 | 106 | 100 | 102 | ·
COc1ccc(C(=O)/C=C2/C(=O)Nc3ccccc32)cc1OC | 105 | 103 | 102 | 108 | 95 | · | · | · | · | · | -2.1
N=C1C2=C3Sc4ccccc4N3CCCC2=NN1c1cccc(S(=O)(=O)O)c1 | 100 | 97 | 100 | 102 | 101 | · | · | · | · | · | ·
N/C(Cc1ccc(Cl)c(Cl)c1)=N\OC(=O)c1cccs1 | 63 | 115 | 111 | 86 | 219* | · | · | · | · | · | 1
Cc1cccc(NC(=O)c2nc[nH]c2C(=O)NCC(=O)OC(C)(C)C)c1 | 93 | 98 | 112 | 97 | 168* | 117 | 105 | 92 | 90 | 94 | ·
CCCCCCn1nc(C(=O)Nc2nc3c(s2)CCCC3)c2ccccc2c1=O | 95 | 104 | 99 | 101 | 96 | · | · | · | · | · | ·
COc1ccc(/C=C/C(=O)NC(=S)NNC(=O)c2cnccn2)cc1 | 93 | 122 | 94 | 98 | 225* | · | · | · | · | · | 2.2 | Yeast autofl DR=0.57;TORC1 bypass=3
O=C(NCCN1CCCCC1)Nc1cccc(F)c1 | 99 | 108 | 107 | 102 | 94 | · | · | · | · | · | ·
O=C1ON=C(c2ccccc2)/C1=C\c1ccco1 | 72 | 105 | 67 | 74 | 219* | · | · | · | · | · | 1.6 | Yeast autofl DR=0.89;TORC1 bypass=3
CCOc1ccc(NC(=S)N2CCCN(Cc3cc(C)ccc3C)C2)cc1 | 106 | 104 | 101 | 101 | 99 | · | · | · | · | · | ·
CC1CCCC(NC(=O)CN(C)CC(=O)Nc2cccc(F)c2)C1C (stereo unspecified) | 134 | 155 | 127 | 80 | 172* | 99 | 100 | 100 | 97 | 99 | ·
CCOC(=O)CC(=O)Nc1ccc(C)cc1 | 96 | 103 | 103 | 100 | 93 | 99 | 102 | 99 | 100 | 100 | ·
N=C1/C(=C\c2coc3ccccc3c2=O)C(=O)N=C2SC(c3ccncc3)=NN12 | 66 | 100 | 95 | 64 | 120 | 139 | 108 | 83 | 163* | 82 | 18
C#CCOCCOCCOCCNc1nc(N2CCN(C(=O)CCCCCCCCCCNC(=O)[C@H]([C@@H](C)CC)n3cc(CCCCCN)nn3)CC2)nc(N2CCN(C(=O)CCCCCCCCCCNC(=O)[C@H]([C@@H](C)CC)n3cc(CCCCN=C(N)N)nn3)CC2)n1 | 76 | 87 | 84 | 89 | 128 | · | · | · | · | · | ·
C=C1CCN([C@@H](C)C(=O)OCc2cccc(C)c2)S(=O)(=O)c2ccccc21 | 92 | 98 | 125 | 98 | 153* | 99 | 98 | 100 | 98 | 97 | ·
Cc1ccccc1OCCCC(=O)NCc1ccco1 | 99 | 97 | 103 | 97 | 104 | · | · | · | · | · | ·
CS(=O)(=O)c1nc(-c2ccccc2)cc(C(F)(F)F)n1 | 111 | 142 | 80 | 86 | 160* | · | · | · | · | · | 0.51
Cc1ccc(/C=C2/C(=O)ON=C2c2ccccc2)o1 | 68 | 106 | 80 | 75 | 257* | · | · | · | · | · | 4.7 | Yeast autofl DR=2;TORC1 bypass=3
S=c1[nH]nc(-c2cc3c(s2)-c2ccccc2CC3)o1 | 78 | 128 | 118 | 91 | 122 | · | · | · | · | · | ·
